# Screens as filed in PubChem BioAssay.
# MITF inh: MITF inhibitors, primary screen, biochemical, AlphaScreen, human; hit rate 0.91% among 650,000; Microphthalmia-associated transcription factor (Homo sapiens), O75030; inhibition, % at 2.6 µM; AlphaScreen MITF homodimerization, bead proximity signal; in the data active = inhibition above about 50%;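 also: 0% = vehicle wells with protein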
# GPR151 activ: activators of human GPR151, primary screen, cell-based, PathHunter beta-arrestin, luminescence | G-protein coupled receptor 151 (Homo sapiens), Q8TDV0 | activation, % at 11.2 µM | hit rate 1% among 650,000 | PathHunter beta-arrestin GPR151 cells | AID 1508602, 2020; in the data active = activation above about 4.9%;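 also: 0% = median of compound wells and 100% = cells with positive control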
# FBW7 activator: FBW7 E3 ligase activators, primary screen, biochemical, AlphaScreen, human. F-box/WD repeat-containing protein 7 (Homo sapiens), Q969H0. AlphaScreen FBW7–phospho-cyclin E peptide binding, activator screen. normalized activity (activation), % at 26.1 µM. hit rate 0.13% among 650,000. AID 1259310, 2017; in the data active = normalized activity above about 1.9%;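 also: purified mutant Fbw7 with reduced substrate affinity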
# Target sequence (Q969H0 whole entry, looked up): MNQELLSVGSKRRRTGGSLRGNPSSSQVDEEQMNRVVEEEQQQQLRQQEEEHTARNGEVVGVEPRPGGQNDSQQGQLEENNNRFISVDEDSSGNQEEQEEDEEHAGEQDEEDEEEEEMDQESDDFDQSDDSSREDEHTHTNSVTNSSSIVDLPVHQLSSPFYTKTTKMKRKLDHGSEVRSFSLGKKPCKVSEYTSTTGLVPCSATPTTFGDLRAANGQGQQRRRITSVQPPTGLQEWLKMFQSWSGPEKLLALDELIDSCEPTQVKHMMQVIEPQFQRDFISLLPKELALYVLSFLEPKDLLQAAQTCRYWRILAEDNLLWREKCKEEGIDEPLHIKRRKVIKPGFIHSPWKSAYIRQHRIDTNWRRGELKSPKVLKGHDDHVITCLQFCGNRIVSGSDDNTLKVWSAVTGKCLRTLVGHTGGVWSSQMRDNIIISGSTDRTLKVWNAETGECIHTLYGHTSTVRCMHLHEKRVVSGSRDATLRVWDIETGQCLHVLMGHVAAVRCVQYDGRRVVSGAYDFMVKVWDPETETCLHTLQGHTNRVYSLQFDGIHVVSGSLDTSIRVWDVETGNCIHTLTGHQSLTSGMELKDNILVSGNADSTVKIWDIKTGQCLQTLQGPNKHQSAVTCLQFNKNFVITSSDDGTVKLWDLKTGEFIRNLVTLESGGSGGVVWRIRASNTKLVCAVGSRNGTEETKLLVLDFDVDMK
# TEAD-YAP block: TEAD-YAP interaction inhibition, primary screen, TEAD-YAP interaction inhibitor project, luminescence, HEK-TIYL cells. hit rate 1.4% among 640,000. AID 1259422, 2018. inhibition, % at 9.12 µM. TEAD-Gal4/YAP UAS-luciferase luminescence; in the data active = inhibition above about 32%;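 also: 0% = median of test compound wells and 100% = reference inhibitor wells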
# An asterisk follows results filed as active. Rows were chosen to be rich in hits. Some 3.5% of all compounds tested hit in one or more screens of this group.
SMILES,MITF inh,GPR151 activ,FBW7 activator,TEAD-YAP block
CCCOC(=O)COc1ccc2c(oc(=O)c3ccccc32)c1C,7,0,0,0
COc1ccccc1CNC(=O)CS(=O)Cc1nc(-c2ccccc2C)oc1C (stereo not given),26,-1,2.6*,-4
Cc1cc(Cl)ccc1NC(=O)C(=O)N/N=C/c1ccc([N+](=O)[O-])cc1,-1,-1,0,-3
COC(=O)c1ccccc1NC(=O)C/C(C)=N/NC(=O)CC#N,7,3,0,2
CCN(CC)CCCNc1nc2ccccc2c2nc(-c3ccncc3)nn12,-7,-1,0,80*
CC1CCCN(C(=O)C(=O)c2c[nH]c3ccccc23)C1 (stereo not given),21,-1,2,-7
Cc1cc(OCCCCN2CC(C)OC(C)C2)ccc1[N+](=O)[O-] (stereo not given),40,2,0,12
O=C(c1ccccc1F)N1CCN(CC2CC3C=CC2C3)CC1 (stereo not given),39,0,0,5
COc1cc(C(=O)Nc2ccc(I)cc2)cc(OC)c1OC,-13,0,0,35*
Cc1ccc(-n2nc3c(c2NC(=O)Cc2ccccc2)CS(=O)(=O)C3)c(C)c1,18,-2,2,5
Cc1ccc2nc(C)c(C(=O)NCC(F)(F)F)n2c1,18,0,1.9*,0
CCOc1ccc(C(=O)NC(=S)Nc2ccccn2)cc1,13,-8,1,86*
Cc1cc(C(=O)NC2CC2)c2ccccc2n1,-2,0,0,2
O=[N+]([O-])c1ccc(S(=O)(=O)c2ccc(Oc3ccccc3)cc2)cc1,13,0,0,4
CCCCN(C)c1ncnc(N)c1[N+](=O)[O-],17,-2,0,41*
COc1ccccc1-n1c(SCC(=O)NCc2cccs2)nnc1-c1cccnc1,-1,-1,3.3*,4
CCC(=O)NC(c1ccc(Cl)cc1)c1ccc2cccnc2c1O (stereo not given),32,0,-1,95*
COc1ccc2cc3c(N)nn(C(=O)c4cncc(Br)c4)c3nc2c1,10,-1,1,12
COc1cncc(-c2cncc(-c3ccccc3N(C)C)n2)c1,-1,1,0,36*
CCCNc1nc(-c2ccc(OC)cc2)nc2c1ncn2-c1ccccc1,9,0,0,-3
O=C(CCl)NCCOc1ccc(Cl)cc1Cl,9,-1,0,41*
CCOc1ccccc1C(=O)Nc1ccsc1C(=O)OC,0,1,0,55*
N#CC1CCCc2c1[nH]c1ccc(Cl)cc21 (stereo not given),-1,2,0,39*
COc1cccc(OC)c1OCCCN1CCCCC1,-1,1,0,-5
O=C(NC(=S)NCc1cccnc1)c1ccccc1I,0,0,0,21
SMILES,MITF inh,GPR151 activ,FBW7 activator,TEAD-YAP block
COc1ccc(OCCOCCN2CCN(C)CC2)cc1,12,-1,0,4
O=C(CCCc1ccccc1)Nc1cccc(N2CCC(NC3CCOCC3)CC2)c1,-11,2,0,0
c1nc(NCC2CCCCC2)c2ccsc2n1,-9,0,0,36*
COc1ccc(C(=O)N=c2sc3cc(F)ccc3n2C)c(OC)c1,-1,-1,0,55*
Cc1cccc(N2C(=O)[C@@H]3C[C@H]2CN3C(=O)Cc2ccccc2F)c1,12,0,0,-7
COc1ccc(CCNC(=O)c2csc(Nc3ccc(N4CCOCC4)cc3)n2)cc1,14,1,0,71*
CCOc1ccc(Nc2nc(-c3ccccc3)c(C(=O)Nc3cccc(OC)c3)s2)cc1,-6,0,0,-12
COc1cc(NC(=O)c2csc(-c3ccc(C(N)=O)cc3)n2)cc(OC)c1OC,-3,1,0,36*
O=C1C(Cl)=C(Nc2cccc(O)c2)C(=O)N1c1ccccc1Cl,16,0,0,3
C=CCSC1=NC2(CC(c3ccccc3)c3ccc(O)c(O)c3O2)CC(C)(C)N1 (stereo not given),-1,0,0,10
CC(C)NCCOCCOc1ccc(Br)cc1Cl,16,-1,0,4
Cc1ccc(OC(=O)c2nc(S(C)(=O)=O)ncc2Cl)cc1C,9,-1,0,48*
COCCNCCOc1ccccc1OC,12,0,0,5
COc1cc(OC)cc(C(=O)N/N=C(\C)CC(=O)NCc2ccco2)c1,-8,-1,1,51*
CCC(C)NC(=O)C(=O)Nc1ccccc1Cl (stereo not given),-6,-2,0,-60
COc1ccccc1CNc1ccc(C(=O)Nc2ccc(C)c(F)c2)cc1[N+](=O)[O-],-2,0,0,1
CC1=CC(=O)C=C(C)C1=NOC(=O)c1ccc(Cl)cc1,73*,0,0,8
COC(=O)c1ccc2c(c1)C1C=CCC1C(c1ccc(F)cc1)N2 (stereo not given),-2,4,-1,-2
CC1=NN(c2ccccc2)C(=O)C1C(=O)c1ccccc1 (stereo not given),6,-1,0,25
CCOC(=O)c1cc2c(=O)n3ccccc3nc2n(Cc2ccco2)c1=NC(=O)c1cccc(C(F)(F)F)c1,-3,-2,0,-13
COc1ccc(NS(=O)(=O)c2cc(Br)cc3c2N(C(C)=O)CC3)cc1,10,1,0,44*
CCCCOc1ccccc1NC(=O)Cn1c(-c2nonc2N)nc2ccccc21,-5,-1,0,54*
COCCn1c(C)cc(/C=C2\C(=O)NC(=O)N(Cc3ccco3)C2=O)c1C,29,0,0,-6
O=C1c2ccccc2C(=O)c2c1ccc1c(=O)o[nH]c21,1,-3,0,16
O=C(Nc1cccc(Cl)c1)c1ccc(F)c(S(=O)(=O)NCCc2ccccc2)c1,13,-2,0,7
Cc1cnc(Nc2ccc(N3CCNCC3)cc2)cc1Nc1ccccc1C(N)=O,18,-1,0,33*
CC(=O)C1=C(O)C(=O)N(c2nnn(C)n2)C1c1cccs1 (stereo not given),5,-1,3.6*,-1
